Among the data in article PMC8384837, “Expanding the binding specificity for RNA recognition by a PUF domain” are binding signal values, retold here.

The target of the assay is PUM1 PUF domain R5-LYR (Homo sapiens, UniProt Q14671 828-1176, C1007L;R1008Y;Q1011R). The experiment in a line: yeast three-hybrid, YBZ-1, SC-Leu-His + 0.5 mM 3-AT, 4 days. The note with it: tags: N-Gal4 AD-HA kept; label: inside an RPR1-promoter hybrid RNA with tandem MS2 sites; ssRNA. The gist of the method: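 Matching RNA elements and Pumilio-1 PUF domain libraries, randomized at the three base-contacting residues of every repeat, were co-expressed from a centromeric plasmid in strain YBZ-1 (LexA–MS2 coat fusion, HIS3 reporter). The repeat regions were PCR-amplified and Illumina-sequenced from cells grown four days on SC-Leu (input) or SC-Leu-His + 0.5 mM 3-AT (selection). The interaction score is the log change in variant frequency from input to selection. It is computed in log2, with a pseudocount of 1 for absent variants.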
For the sequence “GGCUAGAACUAGUGGAUCCCCCGGCGCCCGGCGGCUCGAGCCCGGGUAAGUGUGAAUAGUCUGCAUGCCGCCGGGCGCCAUGCCUGCAGGUCGACUCUAGAAAACAUG”, the binding signal is 0.51 log2 enrichment (interaction score).

With “GGCUAGAACUAGUGGAUCCCCCGGCGCCCGGCGGCUCGAGCCCGGGUAAGUGUCAAUAGUCUGCAUGCCGCCGGGCGCCAUGCCUGCAGGUCGACUCUAGAAAACAUG”, the binding signal was 3.17 log2 enrichment (interaction score).

Take “GGCUAGAACUAGUGGAUCCCCCGGCGCCCGGCGGCUCGAGCCCGGGUAAGUGUUAAUAGUCUGCAUGCCGCCGGGCGCCAUGCCUGCAGGUCGACUCUAGAAAACAUG”: the binding signal was 3.43 log2 enrichment (interaction score).

Turning to “GGCUAGAACUAGUGGAUCCCCCGGCGCCCGGCGGCUCGAGCCCGGGUAAGUGUAAAUAGUCUGCAUGCCGCCGGGCGCCAUGCCUGCAGGUCGACUCUAGAAAACAUG”, the binding signal is 4.43 log2 enrichment (interaction score).
